From PubChem BioAssay AID488890 (Southern Research Specialized Biocontainment Screening …, 2010)
Hit rate of the full screen: of about 320,000 compounds, about 1,300 (0.41%) were called active. Not shown: some 3% with an inconclusive outcome. The rule behind the calls is not given here. Only a sample is shown. Measured potencies and affinities stand elsewhere.

Experiment: growth inhibition of non-replicating M. tuberculosis (AID 488890);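 note: plate controls were DMSO cells for no effect and high antibiotic wells for full effect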
Conditions: Mycobacterium tuberculosis non-replicating, at 25 µM, stronger effect = higher value

Structure (SMILES)	inhibition
CC(=O)Oc1ccc(OC(C)=O)c(S(=O)(=O)c2ccc(C)c(C)c2)c1	-1.53%
CCOC(=O)N1CCN(S(=O)(=O)c2ccc(C)cc2)C1c1ccc(OC)cc1 (stereo not given)	16.9%
Brc1ccc2c(c1)C(c1ccc(N3CCOCC3)cc1)=NNC(c1cccs1)=N2	18.5%
c1ccc(-n2c(-c3ccco3)nnc2-c2ccco2)cc1	-0.67%
COC(=O)[C@@]1(Cc2ccc(OC)cc2)[C@H]2c3cc(C(=O)N(C)C)n(CCc4ccc(OC)c(Br)c4)c3C[C@H]2CN1C(=O)c1ccccc1	70.8%
CCSc1ncc(/C=N/Nc2ccccc2)n1C	53.4%
CCSc1ncc(/C=N/Nc2ccc(F)cc2)n1C	60.8%
COc1cc(CC(NC(C)=O)C(=O)NC2CCN(c3c4c(nc5ncnn35)CCC4)CC2)cc(OC)c1 (stereo not given)	-7.76%
O=C(N/N=C/c1ccccc1C(=O)O)c1ccncc1	47.8%
COc1ccc(/C=N/NC(=O)c2snnc2C)c(OC)c1OC	4.13%
Cc1nnsc1C(=O)N/N=C/c1ccccc1	-14.8%
O=C(N/N=C/c1cccc2ccccc12)c1cccnc1	77.8%
O=C(N/N=C/c1ccccc1O)c1ccncc1	67.2%
CCOc1ccc2ccccc2c1/C=N\NC(=O)c1ccc([N+](=O)[O-])cc1	8.86%
Cc1ccc(C(=O)N/N=C/c2c(O)ccc3ccccc23)cn1	-8.14%
CCOc1ccc2ccccc2c1/C=N/NC(=O)c1ccc(C)nc1	6.31%
Cc1ccc(NC(=O)[C@H](C)NC(=O)C2CCN(C(=O)[C@@H](NC(=O)OC(C)(C)C)C(C)C)CC2)cc1	-5.73%
CC(C)[C@H](NC(=O)c1ccco1)C(=O)OCC(=O)NC12CC3CC(CC(C3)C1)C2	16.5%
O=C(Nc1cccc(-n2cnnn2)c1)c1cnccc1Cl	-2.47%
O=C(NCc1ccccc1)c1ccc(CN2CCC(Cc3ccccc3)CC2)cc1	63.1%
CCCc1ccc2oc(C(=O)N3CCC(N4CCCC(O)C4)CC3)c(C)c2c1 (stereo not given)	9.91%
O=C(NC1=NCCS1)c1cc(-c2ccccc2)nn1-c1ccccc1	12.3%
Cc1cccc2cc(/C=N/NC(=O)c3ccccc3O)c(Cl)nc12	-1.47%
CCOc1ccccc1C(=O)N/N=C/c1cccc2cccnc12	78.1%
O=C(COc1cccc2cccnc12)N/N=C/c1ccccc1O	21.3%
O=C(N/N=C/c1ccnc2ccccc12)c1ccccc1O	24.1%
CCOc1ccc(C(=O)Nc2cccc3cccnc23)cc1	39%
O=C(O)c1ccc(N/N=C/c2cccc3cccnc23)cc1	-19.9%
COc1cccc(/C=N/NC(=O)COc2cccc3cccnc23)c1O	22.2%
COc1ccc(C(=O)N/N=C/c2cccnc2)cc1	-12.5%
